From PubChem BioAssay
Only a sample is shown.
aSyn 5UTR act: Activators via SNCA 5'UTR binding, MLPCN; alpha-synuclein 5'UTR reporter, activators screen; AID 1814, 2009; activity score, % (tested at 7.5 µM), hits read low; actives 7.1% (n = 300,000); in the data active = activity score below about -60%
* hit, by the source's call.

SMILES	aSyn 5UTR act
S=c1[nH]nc(-c2ccncc2)n1/N=C/C(Cl)=C\c1ccccc1	-221*
NC(=O)c1c(NC(=O)c2ccncc2)sc2c1CCCC2	-121*
Oc1ccccc1CNc1ccc(Br)cn1	-300*
CCOc1ccc(/C=C\C(C)=N\O)cc1	-150*
c1ccc(-c2cc(-c3ccccc3)on2)cc1	-152*
O=C(Nc1cccc(-c2nnc(-c3ccccc3)o2)c1)C1CC1	-89*
Brc1ccc(/C=N/Nc2ccccc2)cc1	-92*
Fc1ccc2nc(N3CCOCC3)sc2c1	-131*
Cc1cc(C)n(-c2ccc3cccc(NS(C)(=O)=O)c3n2)n1	90
CCC1CCCCN1C(=O)CSc1nnc(-c2cccs2)o1 (stereo not drawn)	-74*
CCSc1nsc(NC(=O)Nc2ccccc2F)n1	-183*
Brc1ccccc1/C=N/Nc1ccc2ccccc2n1	-256*
CCOC(=O)c1c(SCC(=O)Nc2nccs2)nc(C)c(C)c1C	-68*
CCSc1ncc(/C=N/Nc2ccccc2)n1C	-109*
Cc1ccc(NC(=O)c2ccc(Br)o2)cc1S(=O)(=O)N(C)C	-125*
CC(=O)N(Cc1ccc(F)cc1)C1=C(NCCc2ccccc2)C(=O)c2ccccc2C1=O	70
CCc1ccccc1NC(=S)N1N=CCC1c1ccccc1 (stereo not drawn)	-71*
C/C(=N\Nc1cccc([N+](=O)[O-])c1)c1cc2ccccc2o1	-166*
NS(=O)(=O)c1ccc(CNc2ccc3ccccc3n2)cc1	-120*
S=C(Nc1cccc2ccccc12)NC1CCCCC1	-195*
Cc1ccc(CNC(=O)NC2CCCCC2)cc1	-92*
Cc1ccc2nc(-c3ccc(NC(=O)CCS(=O)(=O)c4ccccc4)cc3)sc2c1	62
O=C(CSc1ccc2ccccc2n1)c1ccccc1	-125*
Cc1cccc(NC2=C(NC(=O)c3ccccc3)C(=O)c3ccccc3C2=O)c1	-102*
CCOC(=O)CNC(=O)c1sc(NC(=O)c2cccc(F)c2)nc1C	-98*
SMILES	aSyn 5UTR act
CCOc1ccc(-c2n[nH]c(C(=O)NN)c2C)cc1	-73*
O=C(N/N=C/c1ccc(O)c2ncccc12)c1cccc(Br)c1	67
COc1ccc(C(=O)Nc2cc(-c3ccc(C)cc3)no2)cc1	-65*
CC(C)(C)n1ncc2c(=O)n(CC(=O)c3ccccc3)cnc21	-107*
COc1ccc(-c2cc(C(=O)N3CCN(c4ccccc4)CC3)no2)cc1	-156*
O=C(NCc1ccccc1F)c1ccc2c(c1)OCCO2	-80*
O=C(Nc1cccc(F)c1)Nc1cccc(Cl)c1	-84*
C=CCn1c(C)cc(C(=O)COC(=O)c2ccc(N)c([N+](=O)[O-])c2)c1C	-142*
CCOC(=O)Nc1sc2c(c1C#N)CCC(C)C2 (stereo not drawn)	-161*
CCOC(=O)C(NC(=O)Nc1ncccn1)(Oc1ccccc1)C(F)(F)F (stereo not drawn)	-83*
Cc1ccc2[nH]c(-c3ccccc3)cc(=O)c2c1	89
CC(=O)/C=C(\C)Nc1ccc(-c2cnc(-c3ccccc3)o2)cc1	-95*
CCc1nnc(NC(=O)c2ccc(S(=O)(=O)N(C)c3ccccc3)cc2)o1	56
CCC(=O)c1ccc(SC(=O)N(C)C)cc1O	-68*
CC(=O)Nc1cc(C(=O)OCC(=O)c2ccc(C)cc2)ccc1C	-151*
O=C(Nc1ccc2c(c1)OCCO2)C(=S)NCc1ccccc1	-96*
Cc1cc(C)n2nc(-c3ccc(Br)cc3)cc2n1	-122*
O=C(Nc1ccc2oc(-c3cccnc3)nc2c1)c1ccc(Br)o1	-113*
Cc1ccc2c(CC(=O)Nc3ccc(N4CCN(C)CC4)cc3C)coc2c1	-68*
CC1CC(C)CN(CCCNC(=O)c2ccc3nc(N4CCCCC4)sc3c2)C1 (stereo not drawn)	-273*
O=C(/C=C/c1ccccc1Cl)NC1CCCCC1	-119*
Cc1cccc(N=CC=C2OC(C)(C)C(C)(C)O2)c1	-81*
CCOC(=O)/C(C#N)=C/c1c[nH]c2ccccc12	-66*
CCCN1CCN(C(=O)c2cc(COc3ccc(F)c(F)c3)on2)CC1	-74*
COc1ccc(OC)c(-c2cc(C(=O)Nc3c(C)nn(Cc4ccccc4C)c3C)no2)c1	60
SMILES	aSyn 5UTR act
Cc1ccc2c(Cl)c(C(=O)Nc3cccnc3)sc2c1	-73*
O=C(Nc1nnc(C2CC2)s1)C1Cc2ccccc2CN1S(=O)(=O)c1ccccc1F (stereo not drawn)	-178*
N/C(=N\OC(=O)c1ccccc1F)c1cccc([N+](=O)[O-])c1	-183*
CCNC(=S)Nc1ccc(N2CCCCC2)cc1	-159*
FC(F)Oc1ccccc1/C=N/n1cnc2ccccc21	-191*
CCc1nnc(NC(=O)C2Cc3ccccc3CN2S(=O)(=O)c2c(C)c(C)cc(C)c2C)s1 (stereo not drawn)	-104*
CC1CCN(C(=O)c2cc3c(=O)n4ccccc4nc3s2)CC1	-78*
O=[N+]([O-])c1cc(/C=N/n2cnnc2)ccc1N1CCCC1	65
COCCn1c(C)cc(C2=NNC(=Nc3ccccc3F)SC2)c1C	91
O=C(CS(=O)(=O)c1ccccc1)c1ccc2c(c1)OCCO2	-132*
CCc1ccccc1NC(=O)c1cc(-c2ccc(OC)cc2)on1	-77*
O=C(Nc1ccc2c(c1)OCCO2)C1CC1c1ccccc1 (stereo not drawn)	-123*
O=C(NN=C1C2CC3CC1CC(Cl)(C3)C2)c1ccccn1	-137*
CCCn1nnc(NC(=S)NC(=O)c2cccs2)n1	-102*
Clc1cccc(-c2cc3nc4c(c(NCc5ccco5)n3n2)CCCC4)c1	-115*
OCCN=C1CCCc2c1[nH]c1ccc(Br)cc21	62
CCC(C)c1ccc(OCC(=O)Nc2ccc(Cl)cn2)cc1 (stereo not drawn)	-72*
CCC(=O)Nc1nnc(/C=C/c2ccc(OC)cc2)s1	-141*
CCc1nonc1NC(=O)c1oc2cc(Br)ccc2c1C	-113*
Cc1ccccc1-c1nc2ccccc2[nH]1	-134*
CCCc1ccc(OCc2ccc(C(=O)N/N=C/c3cccnc3)o2)cc1	-143*
O=C(N/N=C/C(Cl)=C\c1ccccc1)c1cccs1	-92*
O=C(NC(=S)Nc1ccc2c(c1)OCCO2)c1ccco1	-114*
Cc1ccc(C(=O)N/N=c2\sc3ccccc3n2C)cc1	-62*
O=C(Cc1ccc(O)cc1)NC1CCCCCC1	-119*
SMILES	aSyn 5UTR act
Cc1cc(C(=O)N/N=C/c2cccc([N+](=O)[O-])c2)c(C)n1-c1ccccc1	-142*
COc1ccc(-c2cc(C(=O)N3CCCCC3)no2)cc1OC	-112*
CS(=O)(=O)c1ccc2nc(NC(=O)C3COc4ccccc4O3)sc2c1 (stereo not drawn)	-98*
Cc1ccc(NC(=O)COc2ccc(C3SCCS3)cc2)cc1	-69*
CCOc1ccc2nc(NC(=O)C3(C)CC3(Br)Br)sc2c1 (stereo not drawn)	-128*
O=C1NCCC/C1=N/Nc1cc(F)ccc1F	-113*
CSc1nc(N)nc(SCC(=O)Nc2cccc(F)c2)c1C#N	-73*
COc1ccccc1N1CCN(/N=C/c2cccc(O)c2)CC1	-111*
CN1CCc2c(sc3nc(SCC(=O)NCc4ccco4)n(-c4ccccc4)c(=O)c23)C1	-84*
O=C(/C=C/c1ccccc1)Nc1cccnc1Oc1ccccc1F	-126*
CC(=O)c1c(C)oc2c1C(=O)c1ccccc1C2=O	-62*
CCOC(=O)c1ccc(NC(=O)c2n[nH]c(=O)c3ccccc23)cc1	-90*
COc1ccccc1CNc1ccc(Br)cn1	-113*
